Common to all, as to conditions: 25 µM; exposure: 24-48 hpf
For assay [1], the system named is Danio rerio Tg(wt1b:EGFP) embryo, pronephros. Nature of the assay: glomerular separation, fold change vs DMSO control; higher = glomeruli further apart (abnormal). Summed up: (§1)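 Dechorionated Tg(wt1b:EGFP) zebrafish embryos were incubated at 28.5°C from 24 to 48 hpf with 25 μM compound in HEPES-buffered E3 containing 0.5% DMSO and 0.003% PTU. Distances and angles between 16 manually set points on maximum projections of dorsal pronephros images were measured in Fiji, with values over 2 SD from the feature mean excluded. Each feature is a fold change relative to the mean of same-day DMSO-treated embryos.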

Assay [2] has the same test system. Nature of the assay: glomerular width (mean of left and right), fold change vs DMSO control; higher = wider glomerulus. Summed up: as §1
For assay [3] the test system is unchanged. Nature of the assay: fraction of imaged embryos annotated as normal kidney; higher = less nephrotoxic; extreme values may be limits of the assay. Summed up:
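Embryos of the Tg(wt1b:EGFP) zebrafish line were dechorionated and held in 12-well plates with 25 μM compound in 0.5% DMSO and 5 mM HEPES-buffered E3 containing 0.003% PTU, from 24 to 48 hpf at 28.5°C. Larvae were then anaesthetised with tricaine, set dorsal side up in agarose-filled 96-well plates, and their pronephroi imaged by widefield fluorescence at 470 nm over 10 z-slices. Each value is the fraction of embryos per treatment placed in the normal-kidney category after manual annotation of maximum projections.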

Assay [4] has the same test system. Nature of the assay: pronephric angle neck segment to proximal convoluted tubule (mean of left and right), fold change vs DMSO control; higher = larger pronephric angle. Summed up: as §1

Counter-ions that a name gives are not always drawn. ± gives the standard deviation or the standard deviation of the averaged measurements.

`C[C@@H]1CN(c2c(F)c(N)c3c(=O)c(C(=O)O)cn(C4CC4)c3c2F)C[C@H](C)N1` [Sparfloxacin]: the glomerular separation in assay [1] was determined as 0.812 ± 0.23. This compound had a glomerular width in assay [2] of 0.92 ± 0.019. Further, the “fraction of imaged embryos annotated as normal kidney” value (“fraction of imaged embryos annotated” for short) in assay [3] was found to be 1. In assay [4], the “pronephric angle neck segment” value worked out at 1.04 ± 0.024.
For `CC=CC(=O)N(CC)c1ccccc1C` [Crotamiton], in that order: 0.867 ± 0.16, 0.96 ± 0.038, 1 and 1 ± 0.019.
The like results for `OCCN1C[C@H](O)[C@@H](O)[C@H](O)[C@H]1CO` [Miglitol] were, in that order, 1.12 ± 0.48, 0.995 ± 0.011, 0.909 and 0.982 ± 0.0086.
For `CC(C)n1c(/C=C/C(O)CC(O)CC(=O)O)c(-c2ccc(F)cc2)c2ccccc21` (centres undefined) [Fluvastatin sodium salt], in that order: 4.31 ± 1.6, 0.609 ± 0.057, 0 and 1.56 ± 0.093.
`CCOC(=O)/C=C(C)/C=C/C=C(C)/C=C/c1c(C)cc(OC)c(C)c1C` [Etretinate]: the glomerular separation in assay [1] was found to be 0.794 ± 0.27. In assay [2], this compound yielded a glomerular width of 0.831 ± 0.034. Moreover, the “fraction of imaged embryos annotated” value in assay [3] turned out to be 1. In assay [4], the “pronephric angle neck segment” value came to 1.093 ± 0.01.
For `NCc1ccc(S(N)(=O)=O)cc1` [Mafenide hydrochloride], in that order: 0.887 ± 0.27, 1.09 ± 0.019, 0.833 and 0.9512 ± 0.0031.
`CSc1ccc2c(c1)N(CCC1CCCCN1C)c1ccccc1S2` (centres undefined) [Thioridazine hydrochloride] yielded a glomerular separation in assay [1] of 1.12 ± 0.33. In assay [2], the glomerular width stood at 1.03 ± 0.047. In assay [3], the “fraction of imaged embryos annotated” value was 0.75. Besides, the “pronephric angle neck segment” value in assay [4] came out at 0.9994 ± 0.0046.
In turn, `CN(C)c1nc(N(C)C)nc(N(C)C)n1` [Altretamine] showed a glomerular separation in assay [1] of 0.998 ± 0.46. For the same compound, the glomerular width in assay [2] worked out at 0.923 ± 0.011. Further, in assay [3], the “fraction of imaged embryos annotated” value came out at 0.917. In assay [4], the “pronephric angle neck segment” value came out at 1.06 ± 0.062.
For `CCCCc1nc(Cl)c(CO)n1Cc1ccc(-c2ccccc2-c2nnn[nH]2)cc1` [Losartan], in that order: 0.969 ± 0.39, 0.9444 ± 0.0062, 0.75 and 1.04 ± 0.044.
The like results for `CC(C)NCC(O)c1ccc2ccccc2c1` (centres undefined) [Pronethalol hydrochloride] were, in that order, 0.915 ± 0.49, 0.96 ± 0.036, 0.833 and 1.03 ± 0.06.
Regarding `NS(=O)(=O)c1cc(C2(O)NC(=O)c3ccccc32)ccc1Cl` (centres undefined) [Chlorthalidone], in assay [1], the glomerular separation was 1.04 ± 0.23. Besides, in assay [2], the glomerular width came out at 1.04 ± 0.079. The “fraction of imaged embryos annotated” value in assay [3] came out at 0.75. In addition, the “pronephric angle neck segment” value in assay [4] is 1.02 ± 0.073.

Source of the values: the supplement of paper PMC7366291.
